{"source": "PubChem BioAssay AID1159580", "about": "(chemical genetic matrix, 2015)", "experiment": "chemical genetic growth profiling, strain panel (AID 1159580);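 note: tested at 20 µM; growth read once vehicle control cultures reached saturation at 30 °C; 1 = growth at the plate median or of vehicle wells; lower values mean less growth of the strain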", "details": "S. cerevisiae deletion strains, growth OD", "note": "“And” between values parts separate entries of the source, which are not always exact repeats. Equal entries are not always repeated. Out of some 5,500 compounds screened, about 2,000 (36%) were called active. About 18% were inconclusive and are not listed. The list shows a part of the results. Unmarked numbers belong to inactive results. Cut-off read from the data, not from the text of the source: active = normalized growth mostly below about 0.91 (no sharp cut-off); inconclusive = no clear call, values can overlap the other calls; inactive = mostly above about 0.92.", "data": [{"smiles": "C#C[C@]1(O)CCC2C3CCC4=C(CCC(=O)C4)C3CC[C@@]21C", "note": "(some centres undefined)", "values": [{"measurement": "normalized growth", "setting": "locus YAL021C, strain ccr4, hits give low values", "value": 0.992}, {"measurement": "normalized growth", "setting": "locus YAL026C, strain drs2, hits give low values", "value": 0.942}, {"measurement": "normalized growth", "setting": "locus YAL030W, strain snc1, hits give low values", "value": 0.987}, {"measurement": "normalized growth", "setting": "locus YBL061C, strain skt5, hits give low values", "value": 0.993}, {"measurement": "normalized growth", "setting": "locus YBR009C, strain hhf1, hits give low values", "value": 0.941}, {"measurement": "normalized growth", "setting": "locus YBR021W, strain FUR4, hits give low values", "value": 0.977}, {"measurement": "normalized growth", "setting": "locus YBR023C, strain chs3, hits give low values", "value": 0.986}, {"measurement": "normalized growth", "setting": "locus YBR171W, strain sec66, hits give low values", "value": 0.974}, {"measurement": "normalized growth", "setting": "locus YBR229C, strain ROT2, hits give low values", "value": 1.01}, {"measurement": "normalized growth", "setting": "locus YBR231C, strain swc5, hits give low values", "value": 1}, {"measurement": "normalized growth", "setting": "locus YBR279W, strain paf1, hits give low values", "value": 0.982}, {"measurement": "normalized growth", "setting": "locus YCL011C, strain gbp2, hits give low values", "value": 0.98}, {"measurement": "normalized growth", "setting": "locus YCL016C, strain dcc1, hits give low values", "value": 0.994}, {"measurement": "normalized growth", "setting": "locus YCL029C, strain bik1, hits give low values", "value": 1.01}, {"measurement": "normalized growth", "setting": "locus YCL061C, strain MRC1, hits give low values", "value": 0.971}, {"measurement": "normalized growth", "setting": "locus YCL069W, strain vba3, hits give low values", "value": 0.973}, {"measurement": "normalized growth", "setting": "locus YCR088W, strain abp1, hits give low values", "value": 0.986}, {"measurement": "normalized growth", "setting": "locus YDL005C, strain med2, hits give low values", "value": 0.982}, {"measurement": "normalized growth", "setting": "locus YDL035C, strain GPR1, hits give low values", "value": 0.964}, {"measurement": "normalized growth", "setting": "locus YDL040C, strain nat1, hits give low values", "value": 0.989}, {"measurement": "normalized growth", "setting": "locus YDL074C, strain BRE1, hits give low values", "value": 1.03}, {"measurement": "normalized growth", "setting": "locus YDL101C, strain DUN1, hits give low values", "value": 1}, {"measurement": "normalized growth", "setting": "locus YDL134C, strain PPH21, hits give low values", "value": 0.981}, {"measurement": "normalized growth", "setting": "locus YDL185W, strain tfp1, hits give low values", "value": 1}, {"measurement": "normalized growth", "setting": "locus YDL192W, strain arf1, hits give low values", "value": 1.01}, {"measurement": "normalized growth", "setting": "locus YDR001C, strain nth1, hits give low values", "value": 0.983}, {"measurement": "normalized growth", "setting": "locus YDR069C, strain doa4, hits give low values", "value": 0.97}, {"measurement": "normalized growth", "setting": "locus YDR101C, strain arx1, hits give low values", "value": 0.984}, {"measurement": "normalized growth", "setting": "locus YDR137W, strain rgp1, hits give low values", "value": "0.807 (active)"}, {"measurement": "normalized growth", "setting": "locus YDR150W, strain NUM1, hits give low values", "value": 1.03}, {"measurement": "normalized growth", "setting": "locus YDR159W, strain sac3, hits give low values", "value": 0.915}, {"measurement": "normalized growth", "setting": "locus YDR162C, strain NBP2, hits give low values", "value": 1.02}, {"measurement": "normalized growth", "setting": "locus YDR195W, strain ref2", "value": 1.07}, {"measurement": "normalized growth", "setting": "locus YDR297W, strain sur2, hits give low values", "value": 0.985}, {"measurement": "normalized growth", "setting": "locus YDR318W, strain mcm21, hits give low values", "value": 0.98}, {"measurement": "normalized growth", "setting": "locus YDR334W, strain swr1, hits give low values", "value": 0.996}, {"measurement": "normalized growth", "setting": "locus YDR335W, strain msn5, hits give low values", "value": 0.97}, {"measurement": "normalized growth", "setting": "locus YDR388W, hits give low values", "value": 1}, {"measurement": "normalized growth", "setting": "locus YDR392W, strain spt3, hits give low values", "value": 0.761}, {"measurement": "normalized growth", "setting": "locus YDR502C, strain sam2, hits give low values", "value": 0.985}, {"measurement": "normalized growth", "setting": "locus YEL003W, strain gim4, hits give low values", "value": 0.971}, {"measurement": "normalized growth", "setting": "locus YEL037C, strain rad23, hits give low values", "value": 0.98}, {"measurement": "normalized growth", "setting": "locus YEL061C, strain CIN8 (second series), hits give low values", "value": 0.969}, {"measurement": "normalized growth", "setting": "locus YEL061C, strain CIN8, hits give low values", "value": 1.02}, {"measurement": "normalized growth", "setting": "locus YER015W, strain faa2, hits give low values", "value": 0.994}, {"measurement": "normalized growth", "setting": "locus YER016W, strain bim1, hits give low values", "value": 0.976}, {"measurement": "normalized growth", "setting": "locus YER110C, hits give low values", "value": 1}, {"measurement": "normalized growth", "setting": "locus YER111C, strain swi4, hits give low values", "value": 1}, {"measurement": "normalized growth", "setting": "locus YER155C, strain BEM2 (second series), hits give low values", "value": 0.974}, {"measurement": "normalized growth", "setting": "locus YER155C, strain BEM2, hits give low values", "value": 1.02}, {"measurement": "normalized growth", "setting": "locus YER167W, strain BCK2, hits give low values", "value": 1.01}, {"measurement": "normalized growth", "setting": "locus YFR010W, strain ubp6, hits give low values", "value": 0.98}, {"measurement": "normalized growth", "setting": "locus YGL078C, strain dbp3, hits give low values", "value": 0.995}, {"measurement": "normalized growth", "setting": "locus YGL086W, strain mad1, hits give low values", "value": 0.99}, {"measurement": "normalized growth", "setting": "locus YGL167C, strain pmr1, hits give low values", "value": 0.984}, {"measurement": "normalized growth", "setting": "locus YGL173C, strain kem1, hits give low values", "value": 0.957}, {"measurement": "normalized growth", "setting": "locus YGL227W, strain vid30, hits give low values", "value": 0.98}, {"measurement": "normalized growth", "setting": "locus YGL240W, strain doc1, hits give low values", "value": 0.949}, {"measurement": "normalized growth", "setting": "locus YGL248W, strain PDE1, hits give low values", "value": 1}, {"measurement": "normalized growth", "setting": "locus YGL253W, strain hxk2, hits give low values", "value": 0.962}, {"measurement": "normalized growth", "setting": "locus YGR135W, strain pre9, hits give low values", "value": 0.981}, {"measurement": "normalized growth", "setting": "locus YGR252W, strain gcn5, hits give low values", "value": 0.893}, {"measurement": "normalized growth", "setting": "locus YHR013C, strain ard1, hits give low values", "value": 0.965}, {"measurement": "normalized growth", "setting": "locus YHR027C, strain rpn1, hits give low values", "value": 0.984}, {"measurement": "normalized growth", "setting": "locus YHR030C, strain SLT2, hits give low values", "value": "1.03 and 0.904"}, {"measurement": "normalized growth", "setting": "locus YHR079C, strain IRE1 (second series), hits give low values", "value": 0.999}, {"measurement": "normalized growth", "setting": "locus YHR079C, strain IRE1, hits give low values", "value": 0.873}, {"measurement": "normalized growth", "setting": "locus YHR094C, strain hxt1, hits give low values", "value": 0.997}, {"measurement": "normalized growth", "setting": "locus YHR129C, strain ARP1, hits give low values", "value": 1.02}, {"measurement": "normalized growth", "setting": "locus YHR142W, strain chs7, hits give low values", "value": 0.921}, {"measurement": "normalized growth", "setting": "locus YHR200W, strain rpn10, hits give low values", "value": 1}, {"measurement": "normalized growth", "setting": "locus YIL066C, strain RNR3, hits give low values", "value": 1.02}, {"measurement": "normalized growth", "setting": "locus YIL073C, strain SPO22, hits give low values", "value": 0.968}, {"measurement": "normalized growth", "setting": "locus YIL125W, strain kgd1, hits give low values", "value": 1}, {"measurement": "normalized growth", "setting": "locus YIR030C, strain dcg1, hits give low values", "value": 1.02}, {"measurement": "normalized growth", "setting": "locus YJL092W, strain hpr5, hits give low values", "value": 0.986}, {"measurement": "normalized growth", "setting": "locus YJL095W, strain BCK1 (second series), hits give low values", "value": 0.991}, {"measurement": "normalized growth", "setting": "locus YJL095W, strain BCK1, hits give low values", "value": "0.979 and 0.922"}, {"measurement": "normalized growth", "setting": "locus YJL115W, strain asf1, hits give low values", "value": 0.975}, {"measurement": "normalized growth", "setting": "locus YJL129C, strain trk1, hits give low values", "value": 0.884}, {"measurement": "normalized growth", "setting": "locus YJL134W, strain LCB3, hits give low values", "value": 1.02}, {"measurement": "normalized growth", "setting": "locus YJL154C, strain vps35, hits give low values", "value": 0.97}, {"measurement": "normalized growth", "setting": "locus YJL164C, strain tpk1, hits give low values", "value": 0.949}, {"measurement": "normalized growth", "setting": "locus YJL166W, strain qcr8, hits give low values", "value": 0.97}, {"measurement": "normalized growth", "setting": "locus YJL168C, strain set2, hits give low values", "value": 1}, {"measurement": "normalized growth", "setting": "locus YJL187C, strain SWE1 (second series), hits give low values", "value": 1.01}, {"measurement": "normalized growth", "setting": "locus YJL187C, strain SWE1, hits give low values", "value": 0.981}, {"measurement": "normalized growth", "setting": "locus YJR043C, strain POL32, hits give low values", "value": 1.02}, {"measurement": "normalized growth", "setting": "locus YJR066W, strain TOR1, hits give low values", "value": 0.886}]}]}
